High-throughput results: PubChem, several laboratories
AHR activator = activators of human aryl hydrocarbon receptor; AHR-responsive luciferase reporter cells, luminescence; activation, % at 5 µM; actives 2.5% (n = 320,000); in the data active means activation above about 47%;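 further: 0% = vehicle wells and 100% = reference agonist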
GAA850 FXN act = activators of GAA850 frataxin (FXN) promoter | activation, % at 6 µM | AID 540364 | actives 0.56% (n = 360,000) | HEK293 lucGAA850 FXN promoter luciferase reporter, 24 h; percent of 10 µM SAHA response;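 active means activation above the average of all compounds screened plus 3 SD, cutoff fixed separately per campaign, cut at about 7.5% in these data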;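 further: 0% = DMSO wells and 100% = 10 µM SAHA wells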
NR0B1 inh = NR0B1 (DAX1) inhibition | P51843 | inhibition, % at 6.75 µM | HEK293 Gal4-DAX1 luciferase reporter, luminescence | actives 0.99% (n = 340,000);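 active means inhibition above the mean over all tested compounds plus 3 SD, cut at about 4.2% in these data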;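 further: 0% = DAX1-transfected cells with DMSO and 100% = empty-vector control cells with DMSO; inhibition shows as a rise in luminescence from relieved DAX1 repression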
HSF1 inh = HSF1 inhibition. activity change, negative = inhibition, % at 7.5 µM (by protocol). NIH3T3-HGL HSE-luciferase, MG132-induced, luminescence 8 h; stronger effect = lower value. actives 0.77% (n = 300,000). AID 2098;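 active means more than half of replicate wells show activity change below -50%, luminescence cut by over half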;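 further: luciferase reports HSF-1 transcriptional activity via heat shock element; 0% = median of DMSO wells and -100% = zero luminescence signal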
HSF-1 act = increases HSF-1 driven luciferase reporter signal | activation, % at 9 µM | actives 1.7% (n = 300,000) | AID 504408 | NIH3T3-HGL HSF-1 luciferase reporter, MG132, 8 h; 100% = twice DMSO control signal;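 active means mean replicate activation of at least 50% with a set share of replicates each reaching 50%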;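 further: 0% = median of the neutral control wells and 100% = twice that signal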
* hit, by the source's call; ? = inconclusive; . = no result given; ! = repeats disagree. Compounds with a hit are over-represented: about 5.4% of the library has one in this group of screens.

SMILES	AHR activator	GAA850 FXN act	NR0B1 inh	HSF1 inh	HSF-1 act
COCCNC(=O)Cn1cnc2c1c(=O)n(C)c(=O)n2C	-3	0	0	28	56*
CCCOc1ccc(C(=O)Nc2ccc(S(=O)(=O)NC3=NCCCCC3)cc2)cc1	0	-2	-2	0	1
CC(=O)Nc1ccc(NC(=O)COC(=O)c2cc(S(=O)(=O)N(C)C)ccc2N2CCCC2)cc1	-1	4	-2	1	7
O=C(CCS(=O)(=O)c1ccccc1)Nc1ccccn1	3	-1	0	17	59*
O=C(Nc1cc(Cl)ccc1Oc1ccccc1)c1ccccc1F	65*	1	-1	9	-15
COc1ccc(Nc2nc3cc(-c4ccccc4C)sc3c(=O)n2C)cc1OC	.	-3	.	.	.
CN(C(=O)c1cccc(NC(=O)Cc2ccc(NC(=O)C3CCN(C(=O)CCc4ccccc4)CC3)cc2)c1)C1CCCCC1	.	-1	0	.	.
CCCc1c(C(=O)Nc2ccc(OC)cc2)cnn1-c1ccccc1	73*	2	6.3*	-1	21
Cc1nc2scc(-c3ccc(C(C)C)cc3)c2c(=O)n1N	1	2	.	3	-7
CCCCN(C(=O)c1cc(CN2C(=O)c3ccccc3C2=O)ccc1OC)c1c(N)n(CC(C)C)c(=O)[nH]c1=O	.	-3	-1	.	.
CC(C)CCN(C(=O)c1cn2ccccc2n1)c1c(N)n(Cc2ccccc2)c(=O)[nH]c1=O	.	2	-1	.	.
O=C(c1ccccc1C(F)(F)F)N1CCN(S(=O)(=O)c2ccccc2)CC1	7	-2	7.5*	-49	-58
Cc1nc2ccccc2n1/N=C/c1ccc([N+](=O)[O-])o1	37	1	-1	41	77*
O=C(c1cccs1)n1nc(-c2ccco2)nc1SCc1ccccc1	-1	.	.	-54*	-64
Cc1ccc(C)n1-c1ccc(-c2nnco2)cc1	1	0	-1	-8	2
COc1cccc(NC(=O)c2cc3cccc(OC)c3o/c2=N\O)c1	63*	.	.	19	59*
Cc1ccc(S(=O)(=O)/N=C2/C=C(Sc3ncn[nH]3)C(=O)c3ccccc32)cc1	57*	-21	-7	.	.
COCCCn1cnnc1SCc1nc2sc(C(C)=O)c(C)c2c(=O)[nH]1	5	1	2	4	18
C/C(=N\NC1=NCCN1)c1ccc(N)c([N+](=O)[O-])c1	31	2	2	-72*	-75
COC(=O)CSc1ncnc2scc(-c3ccccc3)c12	1	5	-1	-8	2
Fc1cccc(F)c1/C=N/Nc1ccccn1	36	4	5.2*	33	?
COc1ccc(NC(=O)CCCN2C(=O)CN(C)C2=O)cc1Cl	0	3	1	.	.
Cc1ccc2nc(/C(C#N)=C\c3cc(C)n(-c4cccc([N+](=O)[O-])c4)c3C)[nH]c2c1	58*	1	-2	7	20
Cc1ccccc1/C=C1\OC(=O)c2ccccc21	-3	0	0	24	46
Cc1ccc(-n2c(SCC(=O)NCC3CCCO3)nc3n[nH]c(C)c3c2=N)cc1Cl (stereo not given)	59*	-3	-1	-1	11
SMILES	AHR activator	GAA850 FXN act	NR0B1 inh	HSF1 inh	HSF-1 act
CCCc1cc(C(=O)Nc2cc(OC)c(Cl)cc2OC)no1	62*	0	2	2	25
O=C(CCCc1nc2ccccc2s1)Nc1nccs1	32	2	1	7	5
COc1ccc(Nc2ncnc3sccc23)cc1OC	64*	1	0	3	12
Cn1c(SCC(=O)NCc2ccco2)nnc1C1CCCC1	-4	-1	0	0	-5
COc1ccc(NC(=O)Nc2ccncc2)c(OC)c1	18	1	1	5	11
Oc1ccc(F)cc1-c1cc(-c2ccc3c(c2)OCCO3)n[nH]1	9	5	4.4*	61	105*
Cc1cc2ncc(-c3ccccc3)nc2cc1C	20	4	5.0*	8	40
COc1cc(/C=N/O)ccc1OCc1ccc(Cl)cc1	5	.	.	47	108*
Cc1ccc(S(=O)(=O)/N=C2\C=C(NS(=O)(=O)c3ccccc3)C(=O)c3ccccc32)c(C)c1	.	2	-1	.	.
Cc1cc2oc(=O)cc(CNc3ccccc3F)c2cc1O	21	-1	-1	-11	-16
O=C1c2ccccc2C(Nc2ccc(F)c(Cl)c2)N1c1ccccn1 (stereo not given)	5	0	-1	9	0
COc1cccc(NC(=O)c2ccccc2NC(=O)c2ccncc2)c1	55*	1	0	.	.
CC1CC(C)CN(C(=O)C2CCC(CNS(=O)(=O)c3ccccc3)CC2)C1 (stereo not given)	-2	-3	-1	10	-2
Cn1c(=O)c2c(nc(Oc3cccc(Br)c3)n2C)n(C)c1=O	48*	1	0	-1	1
CC(C)c1nnc(NC(=O)C2CCN(C(=O)Nc3ccc(Cl)cc3)CC2)s1	2	1	0	15	13
CCCc1[nH][nH]c(=O)c1C(c1cccc(Cl)c1)C(C#N)C#N (stereo not given)	0	-1	4.5*	13	28
Cc1ccccc1-n1nc2c(c1NC(=O)COc1ccc(Cl)cc1)CS(=O)C2 (stereo not given)	2	1	0	-2	3
CCN(Cc1nc(-c2ccc(C)cc2)no1)C(=O)c1ccco1	-1	2	-2	7	18
O=[N+]([O-])c1ccccc1N/N=C/c1c[nH]c2ccccc12	73*	5	3	98	150*
COc1ccc(C(=O)OCCc2sc[n+](CC(=O)c3ccccc3)c2C)cc1	-1	1	4.5*	3	26
O=C(COc1ccc2c(c1)CCC2)N1CCc2ccccc21	8	6	1	38	50
CCCN(C(=O)c1cccc(-n2cccc2)c1)c1c(N)n(Cc2ccccc2)c(=O)[nH]c1=O	0	-2	2	5	-11
CC(=O)N1CCC(N(CCCOC(C)C)S(=O)(=O)c2ccc([N+](=O)[O-])cc2)CC1	3	4	1	-5	11
COC(=O)c1ccc(CSc2nnnn2-c2ccc(C)cc2C)o1	5	4	-1	33	71*
CCOc1ccc(C(=O)NCC(=O)N2CC=C(c3ccccc3)CC2)cc1OCC	4	1	-3	-2	-2
SMILES	AHR activator	GAA850 FXN act	NR0B1 inh	HSF1 inh	HSF-1 act
Cc1[nH]c2ccccc2c1C1=NNC(=Nc2ccc(F)cc2)SC1	39	0	4.4*	-12	-7
COCCN1C(=O)C(=O)/C(=C(/O)c2ccc(S(=O)(=O)N3CCCCC3)cc2)C1c1ccc(O)c(OC)c1 (stereo not given)	0	-1	1	0	3
CC(C)CNC1CS(=O)(=O)CC1O (stereo not given)	2	1	1	-3	-1
O=C(NC(=S)Nc1cnc2ccccc2c1)c1ccccc1	11	5	5.9*	9	40
CCc1ccc(NC(=O)CSc2nnc(Cn3c(=O)sc4ccccc43)n2C)cc1	78*	0	2	.	.
COc1ccc(/C=N/NC(=O)c2ccc(N(C)S(=O)(=O)c3ccccc3)cc2)c(OC)c1	16	1	-1	9	58*
